Screens as filed in PubChem BioAssay.
Shown are actives, neighbours in structure and some others; about 7.9% of the full set was active somewhere.
KB-V1 MDR tox: qHTS assay for MDR1-selective chemotherapeutics: Primary screen using the drug-selected MDR subline cells KB-V1. KB-V1 MDR cells viability, CellTiter-Glo, 72 h. Potency, µM (highest dose often 46.1 µM), most hits filed as cytotoxic. 3.4% of 400,000 active; also: nearly all actives have a fitted effect of over 60% in size
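Following 72 h at 37 degrees C with compound, KB-V1 cell viability was read by CellTiter-Glo luminescence, medium being phenol-red-free DMEM plus 10% FBS; concentration-response parameters came from normalized, curve-fitted qHTS data.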
SW480 rereplic: A quantitative high throughput screen for small molecules that induce DNA re-replication in SW480 colon adenocarcinoma cells. SW480 DNA re-replication, Hoechst DNA content imaging, 48 h. Potency, µM (series often up to 46.1 µM), most hits filed as activators. 1.8% of 340,000 active; also: nearly all actives have a fitted effect of over 55% in size
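Treated cells incubate 48 hr (37 C, 5% CO2), are stained 40 min with Hoechst, and nuclear fluorescence is enumerated; a rise in nuclei with high DNA signal marks re-replication.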
HT1080-NT tox: qHTS for induction of synthetic lethality in tumor cells producing 2HG: qHTS for the HT-1080-NT fibrosarcoma cell line; Potency, µM (top dose mostly 46.1 µM), actives largely listed as cytotoxic; HT-1080-NT fibrosarcoma viability, CellTiter-Glo ATP luminescence, 48 h; 1.6% of 360,000 active;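 also: NT is the 2HG producing partner of a matched IDH1 knockdown line; nearly all actives have a fitted effect of over 55% in size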
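Toxicity toward the 2HG-producing NT line was scored as %Activity, normalised to DMSO and no-cell wells, from CellTiter-Glo luminescence after 48 hours' treatment.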
MCF10A rereplic: A quantitative high throughput screen for small molecules that induce DNA re-replication in MCF 10a normal breast cells; MCF 10A DNA re-replication, Hoechst nuclear intensity, 48 h; Potency, µM (titrated, usually from 46.1 µM), usual class: activators; 2.9% of 350,000 active; AID 624296, 2012; also: nearly all actives have a fitted effect of over 50% in size
HT1080 IDH1KD tx: qHTS for induction of synthetic lethality in tumor cells producing 2HG: qHTS for the HT-1080-IDH1KD cell line | HT-1080 IDH1 knockdown viability, ATP luminescence, 48 h | Potency, µM (top dose mostly 46.1 µM), actives largely listed as cytotoxic | 2% of 360,000 active
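% activity derives from luminescence (CellTiter-Glo), normalised to DMSO and no-cell wells. HT-1080-IDH1KD cells, 750/well, had 48 h compound exposure at 37 °C.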
KB-3-1 tox: qHTS assay for MDR1-selective chemotherapeutics: Primary screen using the parental adenocarcinoma cell KB-3-1; KB-3-1 viability, CellTiter-Glo ATP luminescence, 72 h; Potency, µM (doses to about 46.1 µM), usual class: cytotoxic; 1.4% of 400,000 active; also: nearly all actives have a fitted effect of over 60% in size
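Cells are dispensed, compounds pinned in, plates held at 37 °C for 72 h, then CellTiter-Glo is added and luminescence read after 10 minutes. Cell line: parental KB-3-1 in phenol-red-free DMEM, 10% FBS.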
Each line names hits and unclear results; the compound was inactive in the other large screens; ! = not active in a repeat. Calls follow the shape of the dose curve; as a rule, active = well fitted curve in the direction sought with a large enough effect; inconclusive = small, poorly fitted or top-dose-only effect, or another doubt; inactive = no such curve, though single readings can be large; an effect the other way counts as inactive or inconclusive.

COc1cc(/C=C2\C(=O)NC(=O)N(c3ccccc3)C2=O)cc(OC)c1OC	none
Cc1nonc1OCCNc1ccc([N+](=O)[O-])c2cccnc12	KB-V1 MDR tox inconclusive, SW480 rereplic 0.52µM
CC(C)(O)/C=C/C(=O)[C@](C)(O)C1[C@H](O)C[C@@]2(C)C3CC=C4C(C[C@H](O)[C@@H](O)C4(C)C)[C@]3(C)C(=O)C[C@]12C (some centres undefined)	SW480 rereplic inconclusive, HT1080-NT tox 1.3µM, MCF10A rereplic 1.3µM, HT1080 IDH1KD tx 1.3µM, KB-3-1 tox inconclusive
COc1ccc(Cn2c(=O)oc3ccc(C)cc32)cc1OC	KB-V1 MDR tox inconclusive, SW480 rereplic inconclusive
Cc1ccccc1NCC(=O)N/N=C/C(Br)=C/c1ccccc1	KB-V1 MDR tox inconclusive, HT1080-NT tox inconclusive, HT1080 IDH1KD tx 18µM, KB-3-1 tox inconclusive
CC(=O)OCC1=C(C(=O)O)N2C(=O)[C@@H](N)[C@@H]2SC1	none (no result: KB-V1 MDR tox, HT1080-NT tox, HT1080 IDH1KD tx, KB-3-1 tox)
O=[N+]([O-])c1cccc(CN2CCN(Cc3ccc(Br)cc3)CC2)c1	MCF10A rereplic 9.2µM, KB-3-1 tox inconclusive
Oc1cc[c]([Hg][Cl])cc1	SW480 rereplic inconclusive, MCF10A rereplic 1.1µM (no result: KB-V1 MDR tox, HT1080-NT tox, HT1080 IDH1KD tx, KB-3-1 tox)
O=c1[nH]c(=S)n(C2CC2)c(O)c1/C=N/Nc1ccccc1	HT1080-NT tox inconclusive, MCF10A rereplic inconclusive, HT1080 IDH1KD tx 2.3µM
CCN(CC)S(=O)(=O)c1ccc(C(=O)O)cc1	SW480 rereplic inconclusive
Cc1c(N=Nc2c(O)n(Cc3ccccc3)c(=O)[nH]c2=O)c(=O)n(-c2ccccc2)n1C	KB-V1 MDR tox 3.7µM, SW480 rereplic inconclusive, HT1080 IDH1KD tx inconclusive
CC[C@@H]1[C@@H]2C[C@H]3[C@H]4N(C)c5ccccc5[C@@]45C[C@@H]([C@@H]2[C@@H]5O)N3[C@H]1O	none (no result: KB-V1 MDR tox, HT1080-NT tox, HT1080 IDH1KD tx, KB-3-1 tox)
COc1ccc(-c2csc(Nc3ccc(S(N)(=O)=O)cc3)n2)cc1	SW480 rereplic inconclusive, HT1080-NT tox inconclusive, MCF10A rereplic 10µM, HT1080 IDH1KD tx 18µM, KB-3-1 tox inconclusive
COc1ccc(S(=O)(=O)N(C)C[C@H]2Oc3c(NC(=O)NC4CCCCC4)cccc3C(=O)N([C@H](C)CO)C[C@@H]2C)cc1	SW480 rereplic inconclusive
CSc1cc(-c2ccccc2)n(Cc2c(Cl)cccc2Cl)c(=O)c1C#N	KB-V1 MDR tox inconclusive, MCF10A rereplic inconclusive, KB-3-1 tox 3.3µM
CCC1(C)Cc2ccccc2-c2c1c(=O)n(Cc1ccccc1)c1nnnn21 (centres undefined)	MCF10A rereplic inconclusive
COc1ccc(OC)c(-n2c(O)c(C=Nc3c(C)n(C)n(-c4ccccc4)c3=O)c(=O)[nH]c2=O)c1	SW480 rereplic inconclusive, MCF10A rereplic inconclusive
COc1ccc(Cn2c(O)c(C=Nc3c(C)n(C)n(-c4ccccc4)c3=O)c(=O)[nH]c2=O)cc1	SW480 rereplic inconclusive, MCF10A rereplic inconclusive
O=C1NC(=O)N(Cc2ccccc2)C(=O)/C1=C\c1ccco1	none
CC(C)Nc1ccc(Nc2ccccc2)cc1	SW480 rereplic 24µM, MCF10A rereplic inconclusive, KB-3-1 tox 18µM (no result: HT1080-NT tox, HT1080 IDH1KD tx)
COc1ccccc1NC(=O)COC(=O)c1cn(C)c2ccccc12	KB-V1 MDR tox 9.2µM
O=C1C2CCCN2C(c2cccs2)N1c1ccc(Cl)cc1 (centres undefined)	KB-V1 MDR tox inconclusive, MCF10A rereplic inconclusive, KB-3-1 tox inconclusive
Cc1cccc(-n2c(/C=C/c3cn(C)c4ccccc34)nc3ccccc3c2=O)c1	none (no result: SW480 rereplic, HT1080-NT tox, MCF10A rereplic, HT1080 IDH1KD tx)
COc1ccc(CNCCc2c(C)[nH]c3ccc(OC(F)(F)F)cc23)c(OC)c1	KB-V1 MDR tox 7.3µM, SW480 rereplic inconclusive, HT1080-NT tox 21µM, MCF10A rereplic 21µM, HT1080 IDH1KD tx 23µM, KB-3-1 tox inconclusive
Cc1c(N=Cc2c(O)n(Cc3ccccc3)c(=O)[nH]c2=O)c(=O)n(-c2ccccc2)n1C	SW480 rereplic 29µM
Cc1ccc(-n2c(-c3cccs3)nc3ccccc3c2=O)cc1	KB-V1 MDR tox 23µM
CC/C(=C\C=C\[C@@H]1C=C[C@@H]2CCC[C@H]2[C@@H]1C(=O)c1ccc[nH]1)[C@@H]1O[C@@H]([C@@H](C)C(=O)O)CC[C@@H]1C	KB-V1 MDR tox inconclusive, SW480 rereplic inconclusive, HT1080-NT tox 10µM, MCF10A rereplic inconclusive, HT1080 IDH1KD tx 8.2µM, KB-3-1 tox inconclusive
Oc1cccc[c]1[Hg][Cl]	SW480 rereplic inconclusive (no result: KB-V1 MDR tox, HT1080-NT tox, HT1080 IDH1KD tx, KB-3-1 tox)
COc1ccc2[nH]cc(CCN(C)C)c2c1	none
O=C1NC(=O)N(c2ccccc2)C(=O)/C1=C\c1ccc([N+](=O)[O-])s1	SW480 rereplic 21µM, MCF10A rereplic inconclusive
CC(C)Sc1nnc([C@@H](N)Cc2c[nH]c3ccccc23)o1	KB-V1 MDR tox 18µM
CCCCN1C(=O)/C(=C/C=C/c2ccco2)C(=O)NC1=S	none
CC(C)CCNC(=O)c1c(N)n(CC2CCCO2)c2nc3ccccc3nc12 (centres undefined)	KB-V1 MDR tox inconclusive, SW480 rereplic 5.2µM, HT1080-NT tox inconclusive, MCF10A rereplic 2.3µM, HT1080 IDH1KD tx inconclusive, KB-3-1 tox inconclusive
O=C(c1ccccc1)C(Cc1ccccc1)N1CCOCC1 (centres undefined)	KB-V1 MDR tox 18µM
COc1ccccc1-n1c(O)c(C=Nc2c(C)n(C)n(-c3ccccc3)c2=O)c(=O)[nH]c1=O	SW480 rereplic 23µM, MCF10A rereplic inconclusive
O=c1[nH]c(=O)n(Cc2ccccc2)c(O)c1C=NCCN1CCNCC1	SW480 rereplic 6.5µM, MCF10A rereplic 2.9µM
CCc1ccc(N2NC(=O)/C(=C/C=C/c3ccco3)C2=O)cc1	MCF10A rereplic 21µM
CC1CC(C)CC(C)C(O)C(C#N)=CC=CCC(C2CCCC2C(=O)O)OC(=O)CC(O)C(C)C1 (centres undefined)	KB-V1 MDR tox 6.5µM, SW480 rereplic inconclusive, HT1080-NT tox 0.0092µM, MCF10A rereplic 0.13µM, HT1080 IDH1KD tx 0.18µM, KB-3-1 tox 1.2µM
Cc1ccc(-c2nc(CN3C(=O)CN=C(c4ccccc4)c4ccccc43)c(C)o2)cc1	none (no result: SW480 rereplic, HT1080-NT tox, MCF10A rereplic, HT1080 IDH1KD tx)
CC(C)(C)NC(=O)NC(=O)CN1CC=C(c2ccccc2)CC1	SW480 rereplic inconclusive, MCF10A rereplic inconclusive
O=C(Cc1ccccc1)OCCN1CCOCC1	none
